Bioassay records as filed in PubChem BioAssay.
Cav32 inh = inhibitors of human Cav3.2 T-type calcium channel; Cav3.2-expressing cells, Fluo-4 calcium fluorescence FDSS; hits give low values; AID 449739; actives 4% (n = 100,000); B-score at 10 µM; O95180;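 active = single-dose well whose peak fluorescence ratio is a statistical outlier from its plate by either plate-standardised score or position-corrected B-score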
CYP2C19 activ = increases human CYP2C19 enzyme activity | P33261 | recombinant CYP2C19, luciferin-H EGE luminescence; hits give high values; 0 = fully inhibited enzyme, 1 = untreated enzyme | activation factor at 5 µM | 96,000 tested, under 10 active | AID 1025;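 active = activation factor of at least 2 at 5 µM in the primary screen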
Target sequence (P33261 whole entry, looked up): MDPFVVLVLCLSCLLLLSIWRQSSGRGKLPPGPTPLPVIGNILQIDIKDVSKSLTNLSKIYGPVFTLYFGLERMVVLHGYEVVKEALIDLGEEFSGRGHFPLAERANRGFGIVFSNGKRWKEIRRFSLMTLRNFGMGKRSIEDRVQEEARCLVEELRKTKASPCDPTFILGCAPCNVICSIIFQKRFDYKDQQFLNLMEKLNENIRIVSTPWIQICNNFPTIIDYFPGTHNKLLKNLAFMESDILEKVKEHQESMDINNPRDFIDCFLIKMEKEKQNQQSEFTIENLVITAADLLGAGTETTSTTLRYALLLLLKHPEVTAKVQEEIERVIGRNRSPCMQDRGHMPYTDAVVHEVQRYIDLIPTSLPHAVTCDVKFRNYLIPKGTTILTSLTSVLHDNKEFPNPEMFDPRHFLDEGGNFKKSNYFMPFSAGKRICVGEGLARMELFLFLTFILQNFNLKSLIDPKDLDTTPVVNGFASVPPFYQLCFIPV
CYP2C9 inh = human CYP2C9 inhibition; inhibition, % at 5 µM; AID 777; CYP2C9 Supersomes, luciferin-H conversion, luminescence; actives 20% (n = 96,000); P11712;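 active = blocking of liver enzyme CYP2C9 beyond about 50% at 5 µM, limit read from the data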
CYP2C19 inh = human CYP2C19 inhibition. P33261. CYP2C19 Supersomes, luciferin-H EGE luminescence, 30 min. inhibition, % at 5 µM. actives 21% (n = 96,000);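 active = CYP2C19 inhibition above a set limit at 5 µM in the primary screen, cut at about 50% in these data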
CYP2C9 act = CYP2C9 (human) activation; P11712; recombinant CYP2C9, luciferin-H conversion, luminescence; hits give high values; factor 1 = untreated enzyme, 0 = blocked; activation factor at 5 µM; actives 1.4% (n = 96,000); AID 1024;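 active = activation factor of 2 or more for CYP2C9 at a 5 µM dose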
Each line names hits and unclear results; the compound was inactive in the other large screens. Shown are actives, neighbours in structure and some others; about 27% of the full set was active somewhere.

O=C(COC(=O)CCS(=O)(=O)c1ccc(Cl)cc1)Nc1ncc(Cl)cc1Cl	CYP2C19 inh 51
O=C(NCc1ccco1)C1CCN(c2nc3ccccc3n2Cc2ccc(F)cc2)CC1	Cav32 inh -8.27
CCOC(=O)CC(=O)CSC1=C(C#N)C(c2ccccc2OC)CC(=O)N1 (stereo not given)	CYP2C9 inh 63, CYP2C19 inh 62 (no result: Cav32 inh)
CCOc1cc(S(=O)(=O)N2CC=C(c3ccc(F)cc3)CC2)c(OCC)cc1-n1cnnn1	CYP2C9 inh 93
Cc1ccc(S(=O)(=O)N2CCN(C)CC2)c(C)c1	none
COc1cccc(C2c3c(-c4cc(Cl)c(C)cc4O)n[nH]c3C(=O)N2Cc2cccnc2)c1 (stereo not given)	CYP2C9 inh 72.0
CCN(CC)c1ccc2c(c1)OC(N)=C(C#N)C2c1cccnc1 (stereo not given)	Cav32 inh -11, CYP2C19 inh 82
CN1CCc2nc(SCC(=O)Nc3ccc(F)cc3)c(C#N)cc2C1	CYP2C9 inh 75.0, CYP2C19 inh 89.5
CC(C)c1ccc(NC(=O)N(CCc2nc3ccccc3[nH]2)C2CCCC2)cc1	Cav32 inh -6.57
CCOC(=O)c1sc(NC(=O)c2cccnc2)c(C#N)c1C	CYP2C9 inh 94
CCOc1cc(/C=N/NS(=O)(=O)c2ccccc2)ccc1OS(=O)(=O)c1ccc(C)cc1	CYP2C9 inh 100.3, CYP2C19 inh 99.2 (no result: Cav32 inh)
O=C(CCC1CCCCC1)NNC(=O)NC12CC3CC(CC(C3)C1)C2	CYP2C19 inh 95
C=C(C)C(=O)Nc1cccc(C2=NOC3(C2)C[C@H](C(N)=O)N(C(=O)c2ccccc2)C3)c1 (stereo not given in full)	none (no result: CYP2C19 activ, CYP2C9 inh, CYP2C19 inh, CYP2C9 act)
CC(/C=N\NC(=O)Cn1c(C)nc2ccccc21)=C\c1ccccc1	none (no result: Cav32 inh)
COc1ccc(S(=O)(=O)NC(C)C(=O)Nc2ccccc2C(F)(F)F)cc1 (stereo not given)	none
COc1cccc(-c2nn(-c3ccccc3)cc2/C=C\C(=O)c2cccs2)c1	CYP2C9 inh 58
COc1ccccc1OCCCn1c(=O)sc2ccccc21	CYP2C9 inh 74, CYP2C19 inh 100
CCOC(Cn1c(CCCO)nc2ccccc21)OCC	none (no result: Cav32 inh)
CC(=O)C1=C(C)NC(SCC(=O)c2ccc(Cl)cc2)=C(C#N)C1c1ccco1 (stereo not given)	Cav32 inh -4.5, CYP2C9 inh 97, CYP2C19 inh 100
CCCN(CCC)C(C(=O)Nc1cccc(OC)c1)c1ccccc1 (stereo not given)	CYP2C9 inh 89, CYP2C19 inh 88 (no result: Cav32 inh)
CCn1c(SCc2cccc(C(=O)O)c2)nnc1-c1ccccc1	none
CCOC(=O)N1CCN(C(=O)C(c2ccccc2)c2ccccc2)CC1	none
Cn1ncc(C#N)c1NC(=O)C1CC(c2ccc(Cl)cc2)=NO1 (stereo not given)	CYP2C19 inh 72
CCCCN(CC)S(=O)(=O)c1ccc(C(=O)Nc2nnc(-c3cccs3)o2)cc1	Cav32 inh -4.81
COc1ccc(CN(C(=O)c2ccc3c(c2)OCCO3)C(C(=O)NC2CCCCC2)c2ccc3ncccc3c2)cc1 (stereo not given)	CYP2C19 inh 62
O=C(COc1ccc(Cl)cc1)Nc1cnn(Cc2c(Cl)cccc2Cl)c1	none
Cc1ccc(N(CC(=O)N2CCN(c3ccc(F)cc3)CC2)S(=O)(=O)c2c(C)nn(C)c2C)cc1	CYP2C19 inh 85
Cc1ccc(OCC(=O)NNC(=O)c2cc3ccccc3o2)cc1C	none
COc1cccc(C(=O)Nc2cc(C(F)(F)F)ccc2Cl)c1	CYP2C9 act 2.7
C#CCNC(=O)C1=C[C@@H](c2ccc(C(F)(F)F)cc2)[C@H](CCCO)[C@@H](OCC)O1	none (no result: CYP2C19 activ, CYP2C9 inh, CYP2C19 inh, CYP2C9 act)
CC/C(C)=C1\SC(N2CCOCC2)=NC1=O	none
OCC[C@@H]1C[C@H](O)[C@@H](O)[C@]2(CCCO2)O1	none (no result: CYP2C19 activ, CYP2C9 inh, CYP2C19 inh, CYP2C9 act)
CCOc1ccccc1NS(=O)(=O)c1cccs1	CYP2C19 inh 78, CYP2C9 act 2.6
O=S(=O)(c1ccccc1)N1CCN(C2CCCCCCC2)CC1	none
O=c1cc(C(Cl)(Cl)Cl)oc2c1ccc1ccccc12	CYP2C9 inh 65, CYP2C19 inh 56
Cc1ccc(-c2nnc(Nc3ccccc3)o2)cc1	none
Cc1nc(NCCCn2ccnc2)c2ccccc2n1	none
CCc1c(C)sc(NC(=O)Cn2nc(C(F)(F)F)c3c2CCCC3)c1C#N	none
Cc1ccc(C)c(-n2c(CNc3ccc(F)cc3)nnc2SCC(N)=O)c1	none
COCCNC(=O)c1c(N)n(-c2ccccc2)c2nc3ccccc3nc12	none
COc1ccc(CCNC(=O)c2c(O)c3c([nH]c2=O)CCCC3)cc1OC	none (no result: CYP2C19 activ, CYP2C9 inh, CYP2C19 inh, CYP2C9 act)
CCC1=C(OC(=O)N(CC)CC)N2C(=O)OC(=NCC(=O)OC)[C@]2(Cc2ccccc2)[C@H]2C1=CC[C@H]1C(=O)N(c3ccccc3)C(=O)[C@H]12	none (no result: CYP2C19 activ, CYP2C9 inh, CYP2C19 inh, CYP2C9 act)
CN(C1CCCCC1)S(=O)(=O)c1ccccc1	none
CN1CCC(OC(=O)c2cccc(Br)c2)CC1	none
Cc1ccc(CNS(=O)(=O)/C=C/c2ccc3c(c2)OCO3)cc1	CYP2C19 inh 99
COc1ccc(S(=O)(=O)N2CCCN(CC(=O)Nc3ccc(OC)c(Cl)c3)CC2)cc1	CYP2C19 inh 59
COc1ccc(C)cc1S(=O)(=O)NC1CCCCC1C (stereo not given)	CYP2C9 inh 89, CYP2C19 inh 85
CCOC(=O)[C@@H]1[C@H]2COc3ccccc3[C@@H]2N2C(=O)N(c3ccc(C(F)(F)F)cc3)C(=O)[C@]12C	none (no result: CYP2C19 activ, CYP2C9 inh, CYP2C19 inh, CYP2C9 act)
CCC(=O)N(C)/C=C1\Sc2ccccc2C1=O	none
CCOC(=O)C1=C(C)Nc2ccccc2N=C1NC(=O)c1cccc(S(=O)(=O)NCc2ccccc2)c1	none
O=C(CCCN1C(=O)C2CCCCN2C1=O)N1CCN(c2ccc([N+](=O)[O-])cc2)CC1 (stereo not given)	none
CCNC(=S)NNC(=O)c1ccc(OC(F)F)cc1	none
Cc1cc(C)c(C)c(OCc2nc(-c3cccnc3)no2)c1	CYP2C19 inh 68
CC(=O)c1cccc(NC(=O)N2CCCC2C(=O)Nc2cc(C)ccc2C)c1 (stereo not given)	none
COc1ccc(S(=O)(=O)Nc2cc(C)c(O)cc2C(C)C)cc1	CYP2C19 inh 99, CYP2C9 act 2.4
Cc1ccccc1NC(=O)C(=O)NCc1ccccn1	Cav32 inh -4.5, CYP2C19 inh 89
CCc1nc(SCC(=O)Nc2cccc(C(F)(F)F)c2)c2c(=O)n(C)c(=O)n(C)c2n1	CYP2C9 inh 52, CYP2C19 inh 66
CCOC(=O)c1sc(NC(=O)CSc2nnc(Cc3ccccc3)o2)c(C#N)c1C	CYP2C9 inh 90 (no result: Cav32 inh)
CCOc1ccc(C(=O)NCC(=O)OCC(=O)Nc2ccccc2OCC)cc1	none
O=C(O)CCc1ccc(-c2ccccc2)n1Cc1ccco1	CYP2C19 inh 63
CCN(CC)c1ccc(Nc2nc(N3CCOCC3)c3ccccc3n2)cc1	CYP2C9 inh 55, CYP2C19 inh 54
CC(C)Nc1nc(NC(C)C)nc(OCCOC(=O)Nc2ccccc2)n1	none
COc1ccc(OCC(=O)Nc2ncc3c(n2)CC(C)(C)CC3=O)cc1	none
COc1cccc(CN(C(=O)c2ccco2)C(C(=O)NC2CCCC2)c2cccnc2)c1 (stereo not given)	none
Cc1ccc2c(c1)NC(=O)CC(c1ccccc1)=N2	none (no result: CYP2C19 activ, CYP2C9 inh, CYP2C19 inh, CYP2C9 act)
CCOC(=O)c1sc(NC(=O)c2cc(-c3ccccc3)nc3ccccc23)c(C#N)c1C	Cav32 inh -4.1
